Pf Dd2 growth: qHTS Primary assay for Inhibitors of Plasmodium falciparum Dd2 growth in vitro. 120,000 compounds, 4.3% hits. Potency, µM (titrated, usually from 28.9 µM), usual class: inhibitors. P. falciparum Dd2 growth, SYBR Green, 72 h; active means well fitted inhibition curve with a large enough effect; further: nearly all actives have a fitted effect of over 65% in size
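Infected erythrocytes (Dd2, 0.3% parasitemia, 2.5% hematocrit final) are added to compound in RPMI-1640/Albumax II medium, grown 72 h at 37C in low oxygen, then lysed with saponin/Triton-X containing SYBR Green and read by fluorescence.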
A number is an active result; - = inactive; [ ] = dose if it differs, or a comment. Many of the other results were omitted from the sample, so hits are more common in it than they were.

SMILES	Pf Dd2 growth
CCCC(=O)N1Cc2ccccc2CC2(CCN(CCc3ccccc3)CC2)C1	-
c1ccc(-c2ccc3ncc(Nc4ccc(N5CCOCC5)cc4)n3n2)cc1	-
COCCNC(=O)NC[C@H]1O[C@@H]2C[C@@H](CC(=O)NCc3cnn(C)c3)O[C@@H]2[C@@H]1O	-
CC(C)c1noc([C@@H]2C[C@H]3C(=O)NCCCCCCN(C(=O)c4ccc(C#N)cc4)[C@H]3C2)n1	-
CCCn1c(C)cnc1CC1CCN(C(=O)c2cnc(C)cn2)CC1	-
COc1cccc(CN2CCc3nc(N4CCN(C)CC4)ncc3C2)c1	-
COc1ccc(C(=O)N[C@@H]2CCC[C@@H]2C(=O)N2CCCC2)cc1	-
COc1cccc(CN2CCNC(=O)C2CC(=O)N2CCNC(=O)C2)c1OC (stereo not drawn)	-
CC(C)c1noc(-c2cccn3c(CNC(=O)Cc4ccccc4Cl)nnc23)n1	-
C[C@@H]1CN(C(=O)c2ccc(Cl)o2)C[C@@]1(O)C1CCC1	-
O=c1n(-c2ccc(Cl)cc2)nc2n1CCN([S+](=O)([O-])c1cccc(C(F)(F)F)c1)C2	-
Cc1ccc(-c2noc([C@@H]3Cc4nc[nH]c4CN3C(=O)CCC(=O)O)n2)cc1	-
O=C(CC(c1ccccc1)c1ccc(Cl)cc1)N1CCOCC1 (stereo not drawn)	-
CN(C)c1ccc(CN2CCC3(CC2)COc2ccccc2C(=O)N3)cc1	1.1µM
COc1cccc(CCC2CCCN(C(=O)C3CCCC3)C2)c1 (stereo not drawn)	-
C=CCNC(=O)C1CC(c2ccccc2F)=NO1 (stereo not drawn)	-
CCOc1ccc(C(=O)N2CCc3cc(OC)c(OC)cc3C2COc2ccc3c(C)cc(=O)oc3c2)cc1OCC (stereo not drawn)	3.2µM
Cc1cccc(CC(=O)N2CCCCCC2c2nnc(-c3ccccc3)o2)c1 (stereo not drawn)	-
CC(C)c1ccc(S(=O)(=O)c2nnn3c2nc(N2CCCC2)c2sccc23)cc1	-
CC(C)c1noc(-c2cn(C3CCN(C(=O)c4ccc[nH]4)C3)nn2)n1 (stereo not drawn)	-
Cc1ccc(C(=O)N2C[C@@H](Oc3cccnc3)C[C@H]2C(=O)N2CCCC2)s1	-
CC1CCC2(CC1)NC(=O)N(CC(=O)Nc1cc(C(F)(F)F)ccc1Cl)C2=O (stereo not drawn)	-
COC(=O)[C@@H]1Cc2ncn(Cc3ccccc3)c2CN1S(=O)(=O)c1cccs1	-
O=C(COc1ccc(F)cc1)N1C[C@@H](CO)[C@H](c2ccccn2)C1	-
CC1=C[C@@H](CNC(=O)CCC(=O)O)[C@H](C(C)C)C[C@H]1Cc1nc2ccc(F)cc2[nH]1	-
SMILES	Pf Dd2 growth
Cc1ccc(S(=O)(=O)c2nnn3c2nc(N2CCC(C(N)=O)CC2)c2cc(Cl)ccc23)cc1C	-
CCCN1CCCC12Cc1ccccc1CN(C(=O)C(C)C)C2 (stereo not drawn)	8.91µM
CCC(C)NC(=O)N1CCC(Cc2nc(-c3ccncc3)n[nH]2)CC1 (stereo not drawn)	-
CC[C@@H]1[C@@H](NC(=O)CC2Cc3ccccc3C2)[C@@H]2CCO[C@H]12	-
O=C(c1cnc(-c2cccs2)nc1)N1CCN(CCO)CC(O)C1 (stereo not drawn)	-
CC(C)c1ccc(NC(=O)CSC2=Nc3ccccc3C3=NC(CCC(=O)NC4CCCCC4)C(=O)N23)cc1 (stereo not drawn)	-
CCNC(=O)NCC1c2cc(OC)c(OC)cc2CCN1C(=O)Nc1ccc(C)cc1 (stereo not drawn)	-
O=C(c1ccc(N2CC[C@H](O)C2)nc1)N1CCC(N2CCOCC2)CC1	-
O=C(CN1CCOC1=O)N[C@@H]1[C@@H](Cc2ccccc2)[C@H]2OCC[C@@H]12	-
Cc1cc(C)c([S+](=O)([O-])c2nnn3c2nc(N2CCOCC2)c2ccccc23)c(C)c1	8.9µM
CCCNC(=O)N(C1CCOCC1)C1CCN(C(=O)c2nn(C)c3ccccc23)CC1	-
COc1cc(C(=O)N[C@H]2[C@@H]3CCO[C@@H]3[C@@H]2C2CCCC2)ccn1	-
CC1=C(C(=O)Nc2ccc(C)cc2C)C(c2ccc(C(=O)O)cc2)n2nc(SCc3ccccc3)nc2N1 (stereo not drawn)	-
CCc1nc2c(c(-c3ccc(Cl)cc3)n1)CN(CC1CC1)CC2	4.47µM
COc1ccc(Cl)cc1C(=O)N1CCCC(n2cc(-c3noc(C)n3)nn2)C1 (stereo not drawn)	-
COCCOCC(=O)N1CCCCCNC(=O)[C@@H]2CCC[C@@H]21	-
CCn1ncc(CN2CCCC(c3nc(-c4cccnc4)no3)CCNC(=O)CC2)c1C (stereo not drawn)	-
COc1ccc(N2CC(c3noc(-c4cc(C)cc(C)c4)n3)CC2=O)cc1 (stereo not drawn)	-
COc1ccc(C(=O)N2CCN(Cc3ccc(=O)n(C)c3)CC2)cn1	-
Cc1ccc(C(=O)N2CCc3nc(C4CC4)nc(-c4ccc(Cl)cc4)c3C2)cc1	-
CCc1ccc(Nc2sc(C(=O)c3ccc(F)cc3)c(N)c2S(=O)(=O)c2ccccc2)cc1	8.91µM
CCCN1C(=O)c2[nH]nc(-c3ccc(F)cc3)c2C1c1ccc(O)c(OCC)c1 (stereo not drawn)	-
Nc1c(C(=O)c2ccc(F)cc2)sc(Nc2ccccc2F)c1S(=O)(=O)c1ccc(Br)cc1	11.2µM
CCOc1ccccc1NC(=O)c1c(NC(=O)COc2ccc(Cl)cc2)sc2c1CCCCC2	-
COC(=O)c1c(NC(=O)c2ccc(S(=O)(=O)N3CCCCC3)cc2)sc2c1CCN(C)C2	10µM
SMILES	Pf Dd2 growth
O=C(Cc1ccccc1Cl)NC1CCN(c2cc(-c3cccs3)[nH]n2)C1 (stereo not drawn)	-
Cc1cc(C)n2nc(-c3ccc(Cl)cc3)nc2n1	-
O=C(CN1CC2CC(C1)[C@H]1CCCC(=O)N1C2)N1CCC(N2CCCCC2)CC1 (stereo partly drawn)	-
O=C(NCCc1ccccc1)c1ccc(CSc2nc3cccnc3n2Cc2ccccc2F)cc1	8.9µM
CN(Cc1cccnc1)C(=O)[C@H]1C[C@@H](C(=O)O)N(C)[C@H]1c1cccc(Cl)c1	-
CS(=O)(=O)c1ccc(CN2CCOC[C@H]2c2ncc(-c3ccc(F)cc3F)[nH]2)cc1	-
COCCOC1CN(C2CCN(Cc3ccc(F)c(F)c3)CC2)C12CCCCC2 (stereo not drawn)	2.5µM
Fc1ccc(C2Cn3nnc(-c4nc(-c5ccc(Br)cc5)no4)c3CO2)cc1 (stereo not drawn)	-
O=C(NC1CCCc2nc(-c3cccnc3)ncc21)c1cn[nH]c1-n1cnnn1 (stereo not drawn)	-
Cc1ccc(-c2cnc3n[nH]c(-c4ccccc4)c3n2)cc1	-
CCCCN(C)CCNC(=O)Cn1ncc2c([nH]c3ccccc32)c1=O	-
CCCN1CCC2(CCN(C(=O)Nc3ccc(Cl)cc3)CC2)Oc2ccccc21	-
CC(C)CC(NC(=O)c1cnc2ccccc2c1)c1nnc2n1CCNCC2 (stereo not drawn)	-
CCOC(=O)c1cc(-c2ccccc2)n(-c2cccc(C(=O)N(CC)c3ccccc3)c2)c1C	-
Cc1cn2nc(C(=O)Nc3ccccc3F)cc2c(N(C)Cc2ccccc2)n1	7.9µM
CCOC(=O)CCNC(=O)N1CCC(N2C(=O)C3(CCCC3)C2c2scnc2C)CC1 (stereo not drawn)	-
CCCS(=O)(=O)NCCc1noc(C)n1	-
O=C([C@@H]1C[C@H](Oc2ccccc2)CN1S(=O)(=O)c1cccnc1)N1CCOCC1	-
COc1ccccc1N1CCN(C(=O)c2ccc(Nc3nc4ccccc4n4nnnc34)cc2)CC1	10µM
COc1ccc(Cn2c(SCc3ccc(C(=O)NCc4cccs4)cc3)nc3ccncc32)cc1	7.94µM
CC(C)(O)CCc1cccc(C(=O)N[C@H]2CCC[C@H]2C(N)=O)c1	-
CC(C)CCNC[C@H]1O[C@H](Cc2cc(-c3ccc(F)cc3)on2)CC[C@@H]1O	3.5µM

Screening data as filed in PubChem BioAssay.
